UBC9 SUMO inh – SUMOylation inhibition; 290,000 compounds, 0.36% hits; inhibition, % at 35 µM; P63279; HTRF SUMOylation assay, SAE1/SAE2 + UBC9, in vitro; in the data active means inhibition above about 50%, passing the limit was not always enough
DTT redox prof – compounds producing H2O2 with reducing agent – biochemical, NIH compound library profiling, artefact control for MLSCN library redox annotation, primary screen | DTT-dependent redox cycling H2O2, phenol red/HRP absorbance; 100% = 100 µM peroxide control, 0% = buffer | activation, % at 10 µM | 200,000 compounds, 0.03% hits | AID 878;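 active means activation of at least 50% relative to the plate's high and low controls in the primary single-dose screen; inactive means activation below 50%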;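 further: compound incubated with DTT at 0.8 mM final as the reducing agent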
p97 ATPase inh – blocks human p97 ATPase activity; P55072; recombinant p97 ATPase, Kinase-Glo ATP luminescence, 3 h; inhibition, % at 8 µM; 220,000 compounds, 0.42% hits; in the data active means inhibition above about 15%;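 further: 0% = DMSO vehicle and 100% = wells lacking enzyme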
PERK inh – blocks human PERK kinase; Q9NZJ5; CHO PERK-DD fusion, SEAP luminescence translation reporter; inhibition, % at 5.6 µM; 220,000 compounds, 0.17% hits; AID 1416;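 active means inhibition above the mean inhibition of all tested compounds plus 3 SD, set separately per screening campaign, cut at about 2.9% in these data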;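 further: PERK kinase domain activated by AP20187 dimerizer at 100 nM; 0% = DMSO with dimerizer and 100% = rapamycin at 8.4 µM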
Target sequence (Q9NZJ5 whole entry, looked up, the tested form may be a part): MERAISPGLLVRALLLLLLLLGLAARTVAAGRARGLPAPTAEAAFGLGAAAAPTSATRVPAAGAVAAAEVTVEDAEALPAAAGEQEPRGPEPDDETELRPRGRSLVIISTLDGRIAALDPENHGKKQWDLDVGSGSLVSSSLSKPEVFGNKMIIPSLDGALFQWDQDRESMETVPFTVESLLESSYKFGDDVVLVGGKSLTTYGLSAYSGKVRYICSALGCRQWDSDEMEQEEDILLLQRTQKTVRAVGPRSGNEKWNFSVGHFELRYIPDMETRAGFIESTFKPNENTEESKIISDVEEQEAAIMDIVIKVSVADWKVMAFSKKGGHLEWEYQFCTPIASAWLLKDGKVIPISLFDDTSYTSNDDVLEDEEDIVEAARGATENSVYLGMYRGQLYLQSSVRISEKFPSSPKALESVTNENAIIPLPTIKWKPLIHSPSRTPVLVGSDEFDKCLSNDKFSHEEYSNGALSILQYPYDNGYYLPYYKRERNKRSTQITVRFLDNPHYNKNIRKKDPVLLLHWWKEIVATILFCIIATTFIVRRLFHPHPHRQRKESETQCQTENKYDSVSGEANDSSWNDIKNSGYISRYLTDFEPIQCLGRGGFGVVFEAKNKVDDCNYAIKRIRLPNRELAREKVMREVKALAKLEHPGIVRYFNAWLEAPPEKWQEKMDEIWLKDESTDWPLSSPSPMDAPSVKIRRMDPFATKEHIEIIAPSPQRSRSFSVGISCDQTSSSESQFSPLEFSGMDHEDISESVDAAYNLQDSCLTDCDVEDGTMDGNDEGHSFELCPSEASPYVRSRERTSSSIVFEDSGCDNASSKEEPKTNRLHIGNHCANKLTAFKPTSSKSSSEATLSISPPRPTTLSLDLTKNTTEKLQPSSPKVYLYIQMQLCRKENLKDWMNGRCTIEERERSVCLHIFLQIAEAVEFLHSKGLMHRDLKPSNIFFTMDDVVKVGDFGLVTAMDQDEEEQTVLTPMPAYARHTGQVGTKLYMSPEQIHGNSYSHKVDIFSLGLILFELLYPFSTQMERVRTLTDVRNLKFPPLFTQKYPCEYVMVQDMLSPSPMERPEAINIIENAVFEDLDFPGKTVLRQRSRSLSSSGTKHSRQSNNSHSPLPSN
Starred values were filed as active, the others as inactive; . = no result shown. Sampled rows, rich in hits. Any-hit rate of the full collection: about 0.69%.

SMILES	UBC9 SUMO inh	DTT redox prof	p97 ATPase inh	PERK inh
CCC(=O)NC(c1ccc(Cl)cc1Cl)c1ccc2cccnc2c1O (stereo not given)	50.1*	.	.	.
COc1ccc(OCC(=O)N/N=C/c2ccc(O[C@@H]3O[C@H](CO)[C@@H](O)[C@H](O)[C@H]3O)cc2)cc1	-13.1	13.3	5.3	3.4*
COc1ccccc1-n1c(=O)c(C#N)c(-c2ccc([N+](=O)[O-])cc2)c2cc(C(=O)c3ccccc3O)cnc21	-1.2	.	6.9	0.6
Cc1ccc(C)c(S(=O)(=O)C(C#N)c2nc3ccccc3nc2N2CCOCC2)c1 (stereo not given)	60.2	-0.1	0.3	0.7
COc1ccc(NC(=O)CSc2nc(N)c3cc4c(nc3n2)CC(C)(C)OC4)cc1	-11.2	.	0.3	3.2*
Cc1c2cnn(CC(=O)Nc3c(F)c(F)cc(F)c3F)c(=O)c2c(C)n1Cc1ccccc1F	62.0*	0.0	2.5	0.2
COc1ccc(C(C)NC(=O)CC23CC4CC(CC(C4)C2)C3)cc1 (stereo not given)	0.4	.	.	.
Cc1cc(C)c(NC(=O)Cn2c(=O)n(-c3ccc(CC(=O)NCC4CCCO4)cc3)c(=O)c3ccccc32)c(C)c1 (stereo not given)	9.8	-0.8	2.7	0.7
CC1(C)CC(N2CCCC2)=CC(=[N+]2CCCCCC2)C1	28.5	0.1	0.3	0.2
Cc1nc(C)c(C(=O)N/N=C/c2cc(Br)ccc2O)s1	8.7	.	1.2	0.8
CCC1CC(C)(C(=O)Nc2ccc(S(N)(=O)=O)cc2)OC1=O (stereo not given)	-6.9	-1.4	6.4	2.9*
C=CCSc1nc2ccccc2c(=O)[nH]1	0.7	0.3	6.0	3.0*
C/C(=N/N=C1\SCC(=O)N1c1ccccc1)c1ccc(C)cc1	-7.5	.	5.4	3.7*
Cc1ccc(S(=O)(=O)C(C#N)c2nc3ccccc3nc2N2CCC(C)CC2)cc1 (stereo not given)	81.2*	-0.2	4.0	0.2
Cn1c(=O)c(NCCO)c2c3c(cccc31)C(=O)c1ccccc1-2	55.3*	-3.5	6.5	-1.3
COc1ccc(-n2c(C)cc(C3=NNC(=NC4CC4)SC3)c2C)cc1	-4.1	-1.2	21.6*	0.8
Cn1nnnc1SCCNC(=O)C1CCC(=O)N(Cc2ccc(Cl)cc2)C1 (stereo not given)	14.5	.	.	.
Cc1cccc(NC2=C/C(=N/S(=O)(=O)c3cccs3)c3ccccc3C2=O)c1	23.5	6.4	0.6	-0.2
Fc1cccc(Cc2noc(CN3CCCN(C4Cc5ccccc5C4)CC3)n2)c1	16.9	-0.5	0.5	-0.3
COc1ccc(N2Cc3ccc(C(=O)N/N=C\c4ccc(O)cc4O)cc3C2)cc1	66.1*	.	.	.
O=C(O)CN1C(=O)/C(=C\c2cc(Br)ccc2OCc2ccc([N+](=O)[O-])cc2)SC1=S	50.7*	.	.	.
O=C1c2cccc3cccc(c23)C(=O)N1/N=C/c1ccc(O)cc1O	6.5	-0.2	3.3	0.8
O=C(Nc1ccc2cccnc2c1)c1ccc(Br)cc1	5.4	.	.	.
CCN(CC)CCCN=Cc1c(O)n(-c2cccc(C)c2)c(=O)c2ccccc12	35.2	.	4.8	-2.0
S=c1[nH]nc(C2COc3ccccc3O2)o1 (stereo not given)	0.2	0.5	-3.1	3.0*
SMILES	UBC9 SUMO inh	DTT redox prof	p97 ATPase inh	PERK inh
O=C(Nc1nnc(-c2ccco2)s1)C1CCCCC1	12.6	1.6	2.8	0.1
O=[N+]([O-])c1ccc(N/N=C/c2ccc(O)c(O)c2O)c(S(=O)(=O)N2CCOCC2)c1	40.3	0.5	7.0	0.5
CCCCc1nnc(NC(=O)C2CC(=O)N(c3ccc4c(c3)OCCO4)C2)s1 (stereo not given)	7.1	0.3	-3.6	0.7
CCCC[C@H]1COCCS(=O)(=O)N1Cc1cccc([N+](=O)[O-])c1	-0.2	.	.	.
CCN(CC)c1ccc(/C=N/N2CCN(c3ccccn3)CC2)cc1	-8.8	.	-0.9	3.0*
O=C(O)Cn1ccnc1	14.1	0.1	5.0	2.9*
Cc1ccc(/C=N/NC(=O)c2cccc(S(=O)(=O)Nc3cccc(Cl)c3)c2)o1	61.0*	-2.0	-3.8	0.7
COc1cc(/C=C2\S/C(=N/S(=O)(=O)Cc3ccccc3)NC2=O)c([N+](=O)[O-])cc1OC	16.5	.	6.5	1.4
CC1C(=O)Nc2ccccc2N1C(=O)c1cccc(C(F)(F)F)c1 (stereo not given)	-4.0	.	.	.
CCCOc1ccc(C(=O)N(Cc2cccs2)C2CCS(=O)(=O)C2)cc1 (stereo not given)	-0.8	.	.	.
Cc1cc(C)c(NC(=O)NC(=O)C(Cl)(Cl)Cl)c(C)c1	0.2	0.0	2.5	3.5*
Cc1cccc(S(=O)(=O)C(C#N)c2nc3ccccc3nc2N2CCCC2)c1 (stereo not given)	94.2	-0.6	20.2*	-1.2
O=C(Nc1ccc(OCC(=O)N2CCOCC2)cc1)c1cccc(Cl)c1	-3.5	.	.	.
NC(=O)N/N=C/c1ccc2cccc(OCc3ccccc3)c2n1	57.5*	.	4.2	-0.2
Cc1cnc(NC(=O)CC(C)c2ccccc2)s1 (stereo not given)	13.2	.	.	.
Nc1nnc(CC(=O)Nc2ccccc2)s1	-0.9	.	6.9	3.0*
CC(C)c1ccc(NC(=O)C2C3C=CC4(O3)C2C(=O)N(CCCN2CCOCC2)C4C(=O)NC2CCCCC2)cc1 (stereo not given)	12.4	.	.	.
CC1CCCCN1C(=O)COC(=O)C1CCN(S(=O)(=O)c2c(Cl)cccc2Cl)CC1 (stereo not given)	2.7	.	.	.
COc1ccc(NS(=O)(=O)c2ccc3oc(SC(C)C(N)=O)nc3c2)cc1 (stereo not given)	3.1	.	.	.
O=C(COC(=O)CCC1CCCC1)Nc1ccccc1Sc1ccccc1	-20.0	-0.4	-0.9	2.9*
O=C(Cn1cc2c(n1)CCCC2)NCC1CCCO1 (stereo not given)	10.6	-0.2	-1.3	3.2*
CCC(=O)N1N=C(c2c(-c3ccccc3)c3cc(Cl)ccc3[nH]c2=O)CC1c1ccco1 (stereo not given)	54.1*	0.2	1.8	-0.4
COc1cccc(/C=C/c2ccccn2)c1O	16.3	.	-5.7	0.4
O=C(NCc1ccncc1)C(=O)NCC1OCCN1S(=O)(=O)c1ccc(F)cc1 (stereo not given)	6.4	.	.	.
COc1cc(OC)c(/C=N/NC(=O)c2ccc(NC(C)=O)cc2)cc1Br	50.4*	-0.5	1.3	0.3
SMILES	UBC9 SUMO inh	DTT redox prof	p97 ATPase inh	PERK inh
O=S(=O)(NC1CC1)c1ccccc1	11.3	.	.	.
O=C(NC1CCN(C(=S)Nc2ccc(F)cc2)CC1)C1CCCCC1	7.0	.	.	.
O=C(Nc1nc(-c2ccco2)c(-c2ccco2)s1)C1CCC1	60.6*	-0.2	12.8	-0.4
O=C1/C(=C\c2cc(Br)cc(Br)c2O)SC(=S)N1Cc1ccccc1	58.6*	.	.	.
O=C(CCN1C(=O)c2cccc3cccc(c23)C1=O)Nc1ccccc1	4.7	0.1	-1.6	1.4
CNC(=O)CN(CCc1ccccc1)S(=O)(=O)c1ccc(OC)cc1	-3.9	.	.	.
N#CCCn1cc(C(=O)Nc2cccc(C(=O)O)c2)c(-c2ccc(Cl)cc2)n1	-3.9	.	.	.
CSCCC1C(C#N)=C(N)Oc2n[nH]c(-c3cccs3)c21 (stereo not given)	-9.1	0.2	-1.7	3.1*
Cc1ccccc1NC(=O)CSc1nnc(-c2ccco2)c(-c2ccco2)n1	64.7*	-3.3	3.8	0.5

Assay outcomes (PubChem)
